Assay outcomes deposited in PubChem by The Scripps Research Institute Molecular Screening Center.
FBW7 activator – activators of human E3 ligase FBW7; actives 0.13% (n = 650,000); AlphaScreen FBW7–phospho-cyclin E peptide binding, activator screen; Q969H0; normalized activity (activation), % at 26.1 µM; in the data active = normalized activity above about 1.9%;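 also: purified mutant Fbw7 with reduced substrate affinity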
TEAD-YAP block – TEAD-YAP interaction inhibition; HEK-TIYL cells, TEAD-Gal4/YAP UAS-luciferase luminescence; AID 1259422; inhibition, % at 9.12 µM; actives 1.4% (n = 640,000); in the data active = inhibition above about 32%
MITF primary – human MITF inhibition, primary screen; O75030; AlphaScreen MITF homodimerization, bead proximity signal; inhibition, % at 2.6 µM; actives 0.91% (n = 650,000); AID 1259374; in the data active = inhibition above about 50%
GPR151 activ – activators of human GPR151; Q8TDV0; PathHunter beta-arrestin GPR151 cells, luminescence; activation, % at 11.2 µM; actives 1% (n = 650,000); in the data active = activation above about 4.9%
GPR151 conf act – confirmation of human GPR151 activators; AID 1508609; 6,700 tested, under 10 active; activation, % at 11.2 µM; shares compounds with GPR151 activ; GPR151 PathHunter beta-arrestin cells, luminescence, 90 min; % of EA-reagent control over plate median;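 active = mean percent activation across replicates above the confirmation screen cutoff of 4.91%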
GPR119 ag – GPR119 activation, counter-screen for GPR151 activators; activation, % at 11.2 µM; GPR119 PathHunter beta-arrestin cells, luminescence, 90 min; 0 = compound-well median, 100 = enzyme-acceptor control; shares compounds with GPR151 activ; actives 0.3% (n = 6,700);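 active = mean percent activation in the counterscreen above 29.09%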;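 also: counterscreen on off-target GPR119 to flag nonselective hits from the GPR151 activator screen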
Target sequence (Q8TDV5 whole entry, looked up): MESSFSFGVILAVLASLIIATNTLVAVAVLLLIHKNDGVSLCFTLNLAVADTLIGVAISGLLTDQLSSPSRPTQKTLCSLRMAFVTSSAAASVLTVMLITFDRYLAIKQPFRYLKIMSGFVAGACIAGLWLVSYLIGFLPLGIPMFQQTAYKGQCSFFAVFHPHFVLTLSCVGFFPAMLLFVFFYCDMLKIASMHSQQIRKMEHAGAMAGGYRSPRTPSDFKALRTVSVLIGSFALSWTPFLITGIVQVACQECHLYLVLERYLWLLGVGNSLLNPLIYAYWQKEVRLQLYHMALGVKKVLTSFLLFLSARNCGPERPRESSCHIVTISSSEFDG
Each line names hits and unclear results; the compound was inactive in the other large screens (follow-up assays come after a bar, where shown); ! = not confirmed by another sample. An excerpt weighted towards active compounds, which were near 3.5% of everything screened.

COc1cc(O)c(C)c(O)c1	none
COCCCNC(=O)CN(c1cc(Cl)ccc1Cl)S(C)(=O)=O	GPR151 activ 10.6 | GPR151 conf act inactive | GPR119 ag inactive
O=C1N[C@@H](COCc2ccccc2)C(=O)N2CCN(C(=O)OCc3ccccc3)C[C@H]12	none
CCc1nnc(NS(=O)(=O)c2ccc(N3C(=O)c4c(Cl)c(Cl)c(Cl)c(Cl)c4C3=O)cc2)s1	none
CC(=O)Nc1ccc2nc(NC(=O)c3ccccc3C)sc2c1	none
Cc1cccc(NC(=O)CCc2ccccc2)c1	GPR151 activ 7.8 | GPR151 conf act inactive | GPR119 ag inactive
COc1cccc(NC(=O)CSc2nc3ccc(OC)cc3cc2C#N)c1	GPR151 activ 5.1 | GPR151 conf act inactive | GPR119 ag inactive
COc1ccc2[nH]c3c(=O)n(CCCC(=O)Nc4ccccc4)c(=S)[nH]c3c2c1	GPR151 activ 7.7 | GPR151 conf act inactive | GPR119 ag inactive
Cc1cccnc1NC(=S)NC(=O)c1cccc(Cl)c1	GPR151 activ 5.0 | GPR151 conf act inactive | GPR119 ag inactive
N#CC1=C(N)Oc2n[nH]c(-c3cccc([N+](=O)[O-])c3)c2C1c1ccc(Cl)c(Cl)c1 (stereo not drawn)	GPR151 activ 7.9 | GPR151 conf act inactive | GPR119 ag inactive
CCCCNC(=O)CSc1nnc(NC(C)=O)s1	GPR151 activ 6.4 | GPR151 conf act inactive | GPR119 ag inactive
O=C(O)c1ccc(S(=O)(=O)c2ccc(F)cc2)c([N+](=O)[O-])c1	none
O=C(c1ccc2cc[nH]c2c1)N1CCN(C(=O)C(c2ccccc2)c2ccccc2)CC1	GPR151 activ 5.6 | GPR151 conf act inactive | GPR119 ag inactive
O=C1c2cccnc2C(=O)N1Cc1ccc(S(=O)(=O)N2CCCc3ccccc32)cc1	GPR151 activ 5.9 | GPR151 conf act inactive | GPR119 ag inactive
COc1ccc(-c2ncc(C(=O)NCCN(C(C)C)C(C)C)s2)cc1	GPR151 activ 7.8 | GPR151 conf act inactive | GPR119 ag inactive
CCOC(=O)c1c(-c2ccc(C)cc2)csc1NC(=O)CC	GPR151 activ 5.1 | GPR151 conf act inactive | GPR119 ag inactive
CCn1c(C)[n+](CCOC(C)=O)c2cc(Cl)c(Cl)cc21	none
O=C(CN(c1ccccc1Cl)S(=O)(=O)c1ccccc1)NC1CC1	GPR151 activ 5.9 | GPR151 conf act inactive | GPR119 ag inactive
O=C1CN(S(=O)(=O)c2ccc3ccccc3c2)c2ccccc2N1	none
COc1ccc(/C=N/NC(=O)c2cc(-c3cccc(OC)c3)n[nH]2)cc1	none
CC(C)c1ccc(NC(=O)c2cc(S(=O)(=O)NCCc3ccccc3)ccc2F)cc1	GPR151 activ 5.8 | GPR151 conf act inactive | GPR119 ag inactive
O=C(Cn1c(=O)n(-c2ccccc2)c(=O)c2oc3ccccc3c21)N1CCCCC1	GPR151 activ 5.1 | GPR151 conf act inactive | GPR119 ag inactive
O=C(CSc1nnc(-c2ccc(Br)cc2)o1)NC1CCCC1	GPR151 activ 8.1 | GPR151 conf act inactive | GPR119 ag inactive
O=C(CN1CCCCC1)Nc1cc(C(F)(F)F)ccc1Cl	GPR151 activ 7.0 | GPR151 conf act inactive | GPR119 ag inactive
Cc1c(Cl)cccc1NC(=O)CSCC(=O)Nc1ccc(Br)cc1	GPR151 activ 6.4 | GPR151 conf act inactive | GPR119 ag inactive
CCn1ncc(CNC(=O)c2cc3nc(-c4ccco4)cc(C(F)(F)F)n3n2)c1C	GPR151 activ 5.0 | GPR151 conf act inactive | GPR119 ag inactive
Cc1cc(C)cc(NS(=O)(=O)c2cc(C(N)=O)ccc2C)c1	GPR151 activ 13 | GPR151 conf act inactive | GPR119 ag inactive
COc1ccc2c(COC(=O)CCS(=O)(=O)c3ccccc3Cl)cc(=O)oc2c1	none
CNS(=O)(=O)c1ccccc1Nc1cc(NC(=O)Cc2ccc(OC)cc2)ncc1C(F)(F)F	TEAD-YAP block 93.0, GPR151 activ 11.1 | GPR151 conf act inactive | GPR119 ag inactive
O=C(N/N=C/c1cc([N+](=O)[O-])ccc1O)C12CC3CC(CC(C3)C1)C2	GPR151 activ 5.1 | GPR151 conf act inactive | GPR119 ag inactive
COc1ccc(C(=O)NNC(=O)CSc2ncn[nH]2)cc1	GPR151 activ 11 | GPR151 conf act inactive | GPR119 ag inactive
Cc1cccc(NC(=O)C2C3C=CC4(O3)C2C(=O)N(Cc2ccccc2)C4C(=O)NC2CCCCC2C)c1 (stereo not drawn)	none
COc1ccc(/C=N/NC(=O)c2cc(-c3ccc(F)cc3)n[nH]2)cc1	none
CCOC(=O)C1=CN(Cc2ccc(Cl)cc2)C=C(C(=O)OCC)C1c1ccccc1OC(C)C	none
Cc1cc(C)cc(NC(=O)CC2CC3CCC2C3)c1 (stereo not drawn)	GPR151 activ 8.7 | GPR151 conf act inactive | GPR119 ag inactive
CCc1ccc(N(CC(=O)NC)S(C)(=O)=O)cc1	GPR151 activ 5.3 | GPR151 conf act inactive | GPR119 ag inactive
COc1cc(Br)c(C2CC(=O)Nc3ccc4ccccc4c32)cc1OC (stereo not drawn)	none
CC(=O)c1cccc(-c2nc(NC3CC3)c3ncn(C4CCCCC4)c3n2)c1	GPR151 activ 9.4 | GPR151 conf act inactive | GPR119 ag inactive
COc1ccc(C(=O)NCC(=O)NCC(=O)OCC(=O)c2cccc([N+](=O)[O-])c2)cc1	none
COc1ccccc1N1CCN(C2CCCN(C(=O)C3CCCCC3)C2)CC1 (stereo not drawn)	none
CCOC(=O)CCCN(Cc1ccc(F)cc1)S(=O)(=O)c1ccc(F)c(C)c1	none
CCC(=O)NC(=S)Nc1ccc(NC(=O)c2ccc(OC)cc2)cc1	GPR151 activ 6.6 | GPR151 conf act inactive | GPR119 ag inactive
O=C(NCc1cccs1)c1ccc(CNS(=O)(=O)c2ccc(F)cc2)cc1	none
COc1ccc(C2C(=O)c3ccccc3C2=O)cc1	none
CCOC(=O)C1CCN(C(=O)Nc2ccc(Cl)cc2Cl)CC1	GPR151 activ 5.4 | GPR151 conf act inactive | GPR119 ag inactive
CCN(CCO)c1ccc(NC2=C(NC(C)=O)C(=O)c3ccccc3C2=O)cc1	TEAD-YAP block 61, GPR151 activ 5.1 | GPR151 conf act inactive | GPR119 ag inactive
COc1cccc(OC)c1C(=O)N(Cc1nc(-c2ccc(C)cc2)no1)C(C)C	GPR151 activ 9.7 | GPR151 conf act inactive | GPR119 ag inactive
CCCCC(=O)N/N=C(\C)CC(=O)Nc1cccc(I)c1	none
COc1ccc(-c2nc(CCn3cnc4ccccc43)no2)cc1	none
COc1ccc(C2CC(c3cccs3)=NN2C(=O)CSc2nnc(CNC(=O)c3cccc(OC)c3)n2-c2ccccc2)cc1 (stereo not drawn)	GPR151 activ 5.8 | GPR151 conf act inactive | GPR119 ag inactive
CN1CCN(Cc2c(O)ccc3c(=O)c(Oc4ccc(-c5ccccc5)cc4)c(C(F)(F)F)oc23)CC1	none
CC1(c2ccc(Cl)cc2Cl)NC(=O)N(CC(=O)N2CCOCC2)C1=O (stereo not drawn)	none
CCC(=O)NC(c1nnc2n1CCN(Cc1ccc(C)c(C)c1)CC2)C(C)C (stereo not drawn)	GPR151 activ 9.8 | GPR151 conf act inactive | GPR119 ag inactive
